Data on one molecule can be found in PubChem BioAssay AID602412 (Johns Hopkins Ion Channel Center, 2012).

Molecules are shown by their SMILES. This is one part of the list. The source made the active and inactive calls.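 Rule for the calls: active = calcium signal rise, corrected for plate position, at least 3 library SD high, with starting brightness within 5 such deviations; inactive = the rest.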

The target of the experiment is Mas-related G-protein coupled receptor member X1 (Homo sapiens) (UniProt Q96LB2). Briefly: activators of human MrgX1 calcium signaling – HEK293 cells, Fluo-4 calcium flux, confirmation (AID 602412). Particulars: MrgX1-HEK293, Fluo-4 calcium fluorescence, FDSS; at 10 µM; stronger effect = higher value.
Sequence of Mas-related G-protein coupled receptor member X1 (Homo sapiens) (Q96LB2 whole entry, looked up): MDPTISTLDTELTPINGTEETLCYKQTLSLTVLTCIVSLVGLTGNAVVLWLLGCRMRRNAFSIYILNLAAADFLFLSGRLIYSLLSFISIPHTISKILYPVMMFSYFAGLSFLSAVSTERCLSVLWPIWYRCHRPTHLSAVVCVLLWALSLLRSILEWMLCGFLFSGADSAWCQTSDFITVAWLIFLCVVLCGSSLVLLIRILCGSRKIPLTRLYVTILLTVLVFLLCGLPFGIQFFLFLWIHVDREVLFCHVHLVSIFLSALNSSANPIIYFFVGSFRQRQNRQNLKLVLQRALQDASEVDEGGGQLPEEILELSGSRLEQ

Turning to `CCCCC(=O)N/N=C/c1c(O)n(CC)c(=S)n(CC)c1=O`, the activation is 372% (active).
